The source of these data is PubChem BioAssay (NCATS).

Common to all, as to assay: qHTS profiling for inhibitors of Plasmodium falciparum proliferation (AID 504749); also: nearly all actives have a fitted effect of over 60% in size
Holding throughout (settings): P. falciparum in erythrocytes, SYBR Green DNA, 72 h; series mostly up to 12.8 µM
A general note: In qHTS, concentration-response curves come from the screen itself.

One assay relates to CP201. In a few lines:
(§1)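 P. falciparum-infected erythrocytes (0.3% parasitemia, 2.5% hematocrit final) were exposed to compounds for 72 h at 37 C in 5% CO2, then lysed with SYBR Green buffer overnight at room temperature; parasite DNA fluorescence was normalized to artemisinin and DMSO controls.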

In another assay the test system is CP211. In a few lines:
as §1

A further assay has as its system CP262. In a few lines: as §1
The next assay concerns CP266. In a few lines:
as §1

A further assay relates to CP269. In a few lines: as §1
Another assay relates to CP291. In a few lines:
as §1

The next assay deals with CP305. In a few lines: as §1
The subject of the next assay is CP325. In a few lines: as §1
Another assay deals with ICS. In a few lines: as §1
The test system of another assay is AA1029. In a few lines:
as §1

In the next assay the test system is ATS95. In a few lines: as §1
For a further assay, the system named is CP260. In a few lines:
as §1

A further assay relates to CP286. In a few lines:
as §1

In the next assay the test system is Dd2. In a few lines:
as §1

A further assay deals with P93_24. In a few lines: as §1
For a further assay, the system named is PC15. In a few lines:
as §1

In another assay the test system is TAB165. In a few lines:
as §1

In another assay the test system is CP192. In a few lines:
as §1

In a further assay the test system is DIV14. In a few lines:
as §1

The test system of another assay is DIV30. In a few lines: as §1

Each structure is given as a SMILES string. Results filed as inconclusive are left out. Activity calls are given as the source filed them. Calls follow the shape of the dose curve; as a rule, active = well fitted inhibition curve with a large enough effect; inconclusive = small, poorly fitted or top-dose-only effect; inactive = flat fitted curve, though single readings scatter.
Potency is read from the fitted curve at half-maximal effect.

`Cc1cccc(CN2CCN([C@@H](c3ccccc3)c3ccc(Cl)cc3)CC2)c1`: the Potency result in the assay with CP201, with CP211, in the assay with CP262, in the assay on CP266, in the assay on CP269 and in the assay on CP291 was “inactive” in each case. Further, the Potency result with CP305 and in the assay with CP325 was “inactive” each time. In the assay with ICS, the Potency is 2.82 µM (active).
Take `Cc1cccc(C)c1NC(=O)[C@H](C)N`: the Potency entry in the assay with AA1029, in the assay on ATS95, with CP260, in the assay on CP286, with Dd2 and in the assay on ICS was “inactive” each time. Also, the Potency entry with P93_24, in the assay with PC15 and in the assay with TAB165 was “inactive” in each case.
In the case of `Cn1nnnc1SCC1=C(C(=O)O)N2C(=O)[C@@H](NC(=O)[C@@H](O)c3ccccc3)[C@@H]2SC1`, the Potency entry with AA1029, in the assay with ATS95, in the assay on CP192, in the assay on CP201, in the assay on CP211 and in the assay on CP260 was “inactive” in each case. Further, the Potency result with CP262, in the assay on CP266, with CP269, in the assay with CP286, in the assay on CP305 and in the assay on CP325 was “inactive” each time. Also, the Potency entry in the assay on DIV14, in the assay with DIV30, in the assay on Dd2, in the assay with ICS, in the assay on P93_24 and with PC15 was “inactive” in each case. The Potency result in the assay on TAB165 is “inactive”.
Turning to `NC[C@@H]1O[C@H](O[C@H]2[C@H](O)[C@H](O[C@@H]3O[C@H](CO)[C@@H](O)[C@H](N)[C@@H]3O)[C@@H](N)C[C@H]2N)[C@@H](O)[C@H](O)[C@@H]1O`, the Potency entry in the assay on AA1029, in the assay on ATS95, with CP192, in the assay on CP201, in the assay on CP211 and with CP260 was “inactive” in each case. The Potency entry in the assay on CP262, with CP266, in the assay on CP269, with CP286, with CP291 and in the assay on CP305 was “inactive” in each case. The Potency entry with CP325, in the assay on DIV14, in the assay with DIV30, in the assay with Dd2, in the assay on ICS and in the assay with P93_24 was “inactive” in each case. For the same molecule, the Potency entry with PC15 and with TAB165 was “inactive” throughout.
On to `CCN(CC)CCOC(=O)[C@@H](Cc1cccc2ccccc12)C[C@@H]1CCCO1`, for which the Potency entry in the assay with AA1029, in the assay on CP201, with CP211, in the assay with CP260, with CP262 and in the assay on CP266 was “inactive” throughout. In addition, the Potency result with CP269, in the assay with CP286, with CP291, with CP305, in the assay on CP325 and in the assay on DIV30 was “inactive” in each case. For the same molecule, the Potency result in the assay with ICS, in the assay with P93_24, in the assay with PC15 and in the assay with TAB165 was “inactive” in each case.
Consider `CO[C@]1(NC(=O)[C@H](C(=O)O)c2ccc(O)cc2)C(=O)N2C(C(=O)O)=C(CSc3nnnn3C)CO[C@H]21`, for which the Potency result with AA1029, in the assay with ATS95, in the assay with CP192, with CP201, in the assay with CP211 and in the assay on CP260 was “inactive” in each case. The Potency entry in the assay with CP262, with CP266, with CP269, in the assay with CP286, in the assay on CP291 and in the assay on CP305 was “inactive” in each case. For the same molecule, the Potency entry with CP325, in the assay on DIV14, in the assay with DIV30, with Dd2, in the assay with ICS and in the assay on P93_24 was “inactive” each time. In addition, the Potency result in the assay on PC15 and in the assay with TAB165 was “inactive” throughout.
As for `CN[C@H]1[C@@H](O)[C@@H](NC)[C@@H]2O[C@@]3(O)C(=O)C[C@@H](C)O[C@H]3O[C@H]2[C@H]1O`, the Potency result with AA1029, in the assay with ATS95, in the assay with CP192, in the assay on CP201, in the assay on CP211 and with CP260 was “inactive” each time. Moreover, the Potency result in the assay with CP262, in the assay with CP266, with CP269, in the assay on CP286, in the assay with CP291 and with CP305 was “inactive” throughout. Besides, the Potency result in the assay on CP325, with DIV14, with DIV30, in the assay on Dd2, in the assay on ICS and in the assay with P93_24 was “inactive” throughout. Also, the Potency entry in the assay with PC15 and in the assay on TAB165 was “inactive” throughout.
With `CCC(=O)OCC(=O)[C@@]1(OC(=O)CC)[C@H](C)C[C@@H]2[C@@H]3[C@H]([C@@H](O)C[C@@]21C)[C@]1(C)C=CC(=O)C=C1C[C@@H]3Cl`, the Potency result with AA1029, in the assay with CP192, in the assay with CP201, in the assay on CP211, in the assay on CP262 and with CP266 was “inactive” each time. The Potency in the assay with CP260 is 3.98 µM (active); with DIV14 it was 5.1 µM (active); with ICS it was 1.12 µM (active); in the assay with TAB165, 3.98 µM (active).
In the case of `CC(C)(C)NC(=O)[C@@H]1CC[C@@H]2[C@@H]3CC[C@@H]4NC(=O)C=C[C@@]4(C)[C@H]3CC[C@]21C`, the Potency result in the assay on AA1029, in the assay with ATS95, in the assay with CP192, in the assay with CP201, with CP211 and in the assay with CP260 was “inactive” each time. For the same molecule, the Potency result in the assay with CP262, with CP266, in the assay with CP269, in the assay with CP286, with CP291 and in the assay with CP305 was “inactive” throughout. Also, the Potency result in the assay with CP325, with DIV14, in the assay with DIV30, in the assay on Dd2, with ICS and in the assay with P93_24 was “inactive” throughout. For the same molecule, the Potency entry in the assay on PC15 and in the assay on TAB165 was “inactive” in each case.
In the case of `CCN(CCCCOC(=O)c1ccc(OC)c(OC)c1)[C@@H](C)Cc1ccc(OC)cc1`, the Potency entry with AA1029, in the assay with CP211, in the assay on CP266, in the assay with CP291, in the assay on CP325 and in the assay with DIV30 was “inactive” in each case. Besides, the Potency result in the assay with Dd2, in the assay with P93_24, in the assay with PC15 and in the assay with TAB165 was “inactive” in each case.
`Cc1ccsc1/C=C\C1=NCCCN1C`: the Potency entry in the assay on AA1029, in the assay with ATS95, in the assay on CP192, in the assay on CP201, with CP211 and in the assay on CP260 was “inactive” each time. Also, the Potency result in the assay with CP262, in the assay on CP266, with CP269, with CP286, in the assay on CP291 and with CP305 was “inactive” each time. The Potency entry with CP325, in the assay on DIV14, in the assay with DIV30, with Dd2, in the assay with ICS and in the assay on P93_24 was “inactive” each time. Moreover, the Potency entry in the assay on PC15 and in the assay on TAB165 was “inactive” each time.
Take `c1ccc2c(c1)CCC[C@@H]2C1=NCCN1`: the Potency entry with AA1029, in the assay on ATS95, in the assay with CP192, in the assay with CP201, with CP211 and in the assay with CP260 was “inactive” in each case. In addition, the Potency entry in the assay with CP262, in the assay with CP266, with CP269, in the assay with CP286, in the assay with CP291 and in the assay with CP305 was “inactive” each time. Besides, the Potency entry in the assay on CP325, in the assay with DIV14, in the assay with DIV30, with Dd2, in the assay with ICS and in the assay on P93_24 was “inactive” throughout. Further, the Potency entry with PC15 and in the assay with TAB165 was “inactive” in each case.
Consider `Clc1ccc([C@H](Cn2ccnc2)OCc2c(Cl)cccc2Cl)c(Cl)c1`, for which the Potency in the assay on DIV14 is 5.1 µM (active); with DIV30 it was 7.21 µM (active); in the assay with Dd2 it was 3.55 µM (active); in the assay on ICS, 1.58 µM (active); with P93_24, 0.794 µM (active); in the assay on TAB165, 0.355 µM (active).
For the molecule `CN(C)CCn1nnnc1SCC1=C(C(=O)O)N2C(=O)[C@@H](NC(=O)Cc3csc(N)n3)[C@@H]2SC1`, the Potency result in the assay on AA1029, in the assay with ATS95, in the assay on CP192, in the assay with CP201, in the assay with CP211 and with CP262 was “inactive” in each case. The Potency entry in the assay on CP266, in the assay with CP286, with CP291, with CP305, in the assay with CP325 and in the assay with Dd2 was “inactive” each time. Also, the Potency in the assay with ICS is 2.51 µM (active).
